Shown are actives, neighbours in structure and some others; about 10% of the full set was active somewhere.
G9a inh – qHTS Assay for Inhibitors of Histone Lysine Methyltransferase G9a; actives 8.8% (n = 350,000); AID 504332, 2011; Potency, µM (top dose mostly 102 µM), hits mostly inhibitors; G9a H3K9 monomethylation, AlphaScreen, 2 h; also: nearly all actives have a fitted effect of over 75% in size
Target sequence (Q96KQ7 913-1193 limits assumed): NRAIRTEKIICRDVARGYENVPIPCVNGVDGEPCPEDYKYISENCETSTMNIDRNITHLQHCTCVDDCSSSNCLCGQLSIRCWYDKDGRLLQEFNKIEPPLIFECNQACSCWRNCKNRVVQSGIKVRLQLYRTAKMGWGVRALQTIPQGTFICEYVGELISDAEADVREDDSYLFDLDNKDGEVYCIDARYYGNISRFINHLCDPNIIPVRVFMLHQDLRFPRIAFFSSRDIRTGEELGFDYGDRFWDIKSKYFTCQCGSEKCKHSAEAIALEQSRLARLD
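Step 1: enzyme (final 20 nM) with compound, 15 min RT. Step 2: substrate peptide 500 nM and SAM 20 uM, 2 h RT. Step 3: anti-H3K9me1 antibody and AlphaScreen beads, 10 min, then plate read.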
JMJD2A Tudor inh – qHTS Assay for Inhibitors of JMJD2A-Tudor Domain | actives 4.4% (n = 390,000) | Lysine-specific demethylase 4A (Homo sapiens), O75164 | AlphaScreen JMJD2A-Tudor / H3K4me3 peptide binding | Potency, µM (top dose mostly 114 µM), hits mostly inhibitors; also: nearly all actives have a fitted effect of over 50% in size
HP1b chromo inh – HTS for Inhibitors of HP1-beta Chromodomain Interactions with Methylated Histone Tails; AID 540317, 2011; AlphaScreen HP1-beta / biotin-H3K9me3 peptide binding; Potency, µM (series often up to 114 µM), most hits filed as inhibitors; Chromobox protein homolog 1 (Homo sapiens), P83916; actives 0.56% (n = 390,000); also: nearly all actives have a fitted effect of over 70% in size
Target sequence (P83916 whole entry, looked up): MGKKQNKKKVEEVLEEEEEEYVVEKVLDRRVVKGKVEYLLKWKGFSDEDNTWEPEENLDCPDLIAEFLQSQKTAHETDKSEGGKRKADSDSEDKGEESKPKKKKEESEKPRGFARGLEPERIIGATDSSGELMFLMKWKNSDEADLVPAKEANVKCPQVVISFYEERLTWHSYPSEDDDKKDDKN
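Compound inhibition of the preformed complex between 50 nM HP1-beta and 50 nM biotinylated H3K9me3 peptide was read by AlphaScreen. Buffer was PBS pH 7.4 with 0.01% Tween-20. Incubations ran 30 min at room temperature, with 10 ug/mL donor/acceptor beads.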
BAZ2B block – qHTS Assay for Inhibitors of BAZ2B; Bromodomain adjacent to zinc finger domain protein 2B (Homo sapiens), Q9UIF8; AlphaScreen BAZ2B-H3K14Ac peptide displacement; Potency, µM (series often up to 114 µM), hits mostly inhibitors; actives 4.4% (n = 360,000); also: nearly all actives have a fitted effect of over 60% in size
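AlphaScreen displacement: compounds (up to 110uM) incubated 30 min at room temperature with a preformed 50 nM BAZ2B/50 nM biotinylated H3K14Ac peptide complex in PBS pH 7.4 with Tween-20. Donor and acceptor beads at 10 ug/mL final added, 20 min light-protected before reading.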
Six1-Eya2 blk – qHTS Assay for Inhibitors of the Six1/Eya2 Interaction | Homeobox protein SIX1 (Homo sapiens) + Protein phosphatase EYA2 (Homo sapiens), … | activity change, % (concentration not given with the values) | AlphaScreen GST-Six1/His-Eya2 binding, biochemical; active compounds read low | actives 0.56% (n = 360,000); in the data active = activity change below about -65%; inconclusive = mostly about -30% to -63%
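GST-Six1 + His-Eya2 (5X stock: 250/500 nM); Tris pH 8.0, 300 mM NaCl, 0.05% BSA, 0.02% Tween 20; GSH donor/Ni acceptor beads; 1 h 37 °C dark; AlphaScreen readout.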
CtBP-E1A inh – qHTS Assay for Inhibitors of the CtBP/E1A Interaction; CtBP / adenovirus E1A interaction (AlphaScreen); AlphaScreen GST-E1A/His-CtBP binding, 1536-well; active compounds read low; activity change, % (concentration not given with the values); actives 0.49% (n = 340,000); AID 651724, 2012; in the data active = activity change below about -65%; inconclusive = mostly about -30% to -63%
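AlphaScreen with 125 nM GST-E1A and 125 nM His-CtBP (5X stocks) in Tris pH 8.0, 300 mM NaCl, BSA, Tween 20, TCEP. Compounds preincubated 2 h at 37 deg C, then glutathione donor/nickel acceptor beads added for 1 h at 37 deg C in dark.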
Of the large screens only hits and unclear results are named; the others gave an inactive call. Unless noted, calls follow the shape of the dose curve; as a rule, active = well fitted inhibition curve with a large enough effect; inconclusive = small, poorly fitted or top-dose-only effect; inactive = no such curve, though single readings can be large or run the other way.

COc1ccc2cc(C(c3nnnn3Cc3ccccc3)N3CCCCCC3)c(=O)[nH]c2c1 (centres undefined)	G9a inh 13µM
O=C1CSC(c2cn(-c3ccccc3)nc2-c2ccccc2)N1Cc1ccco1 (centres undefined)	G9a inh 11.2µM, JMJD2A Tudor inh inconclusive, BAZ2B block inconclusive
Cc1ccc2c(c1)c1c3n2CCCN(Cc2ccccc2)C3CCC1 (centres undefined)	G9a inh 13µM, JMJD2A Tudor inh inconclusive, HP1b chromo inh inconclusive, BAZ2B block 10µM
COc1cc(OC)c(OC)cc1/C=C1\CC(C)C/C(=C\c2cc(OC)c(OC)cc2OC)C1=O (centres undefined)	G9a inh 31.6µM, JMJD2A Tudor inh 20µM, HP1b chromo inh inconclusive, BAZ2B block 11.2µM, Six1-Eya2 blk inconclusive
O=C(N/N=C/c1cc(Br)c(O)c(Br)c1O)c1cccnc1	G9a inh inconclusive, JMJD2A Tudor inh 50µM, BAZ2B block 35µM, Six1-Eya2 blk -91 (no result: CtBP-E1A inh)
Cc1ccc(-n2c(=O)c3ccc(C(=O)NCc4ccco4)cc3n(CC(=O)Nc3ccc(C)c(F)c3)c2=O)cc1	none (no result: Six1-Eya2 blk, CtBP-E1A inh)
Cc1nn(-c2ccccc2)c(N)c1N=Nc1ccc(Cl)cc1	G9a inh 35µM, JMJD2A Tudor inh 45µM, HP1b chromo inh inconclusive, BAZ2B block 40µM
O=C(NCc1ccccc1)C(=O)NCC1COc2ccccc2O1 (centres undefined)	none
CC(=O)c1ccc(N=Nc2ccc(N(C)C)cc2)cc1	BAZ2B block 1.12µM, Six1-Eya2 blk inconclusive
CCOc1ccc(N=c2cc(-c3ccc(OC)cc3)oc3ccccc23)cc1	G9a inh 25µM, JMJD2A Tudor inh 16µM, HP1b chromo inh 25µM, BAZ2B block 13µM, Six1-Eya2 blk inconclusive
O=C(Cn1ccn(-c2ccc(F)c(F)c2)c(=O)c1=O)c1ccc(F)cc1	BAZ2B block inconclusive (no result: Six1-Eya2 blk, CtBP-E1A inh)
CC(C)CCC(CCN1CCOCC1)c1ccc2c(c1)OCO2 (centres undefined)	G9a inh 45µM, JMJD2A Tudor inh 3.2µM, BAZ2B block inconclusive
COc1cc(OC)c(C2CC(=O)N3CN(C)CSC3=C2C#N)cc1OC (centres undefined)	G9a inh 1.26µM, JMJD2A Tudor inh 3.98µM
CC1CCN(C(c2ccc(N(C)C)cc2)c2nnnn2Cc2ccc(F)cc2)CC1 (centres undefined)	JMJD2A Tudor inh inconclusive, HP1b chromo inh inconclusive, BAZ2B block 13µM
N#C/C(=C/C1=C(N2CCOCC2)C(=C/c2ccccc2)/CC1)C(=O)Nc1ccccc1F	JMJD2A Tudor inh 10µM, HP1b chromo inh 5µM (no result: G9a inh, BAZ2B block)
COc1ccccc1/C=N/NC(=O)CSc1cc(C)nc2ccccc12	none (no result: G9a inh)
Cc1ccc(C)c(-n2c(-c3ccco3)n[nH]c2=S)c1	JMJD2A Tudor inh 8.9µM (no result: G9a inh, BAZ2B block)
COc1ccc(CNC(=O)c2cc3c(C)nc4ccccc4c3o2)c(OC)c1	Six1-Eya2 blk inconclusive
CCCC(O)c1nc2ccccc2n1CCCCOc1ccc(OC)cc1 (centres undefined)	none (no result: Six1-Eya2 blk, CtBP-E1A inh)
COc1ccc(N2CCN(C(=O)COC(=O)Cc3ccc(F)cc3)CC2)cc1	G9a inh 45µM
OCc1c[nH]c(=S)n1CCOc1cccc(C(F)(F)F)c1	G9a inh inconclusive, JMJD2A Tudor inh 22µM (no result: CtBP-E1A inh)
Cc1ccc(C(=O)NCCCNC(=O)c2ccccc2F)cn1	none
Cc1ccc(Cl)cc1N1CCN(C(=O)C2CCN(c3nnc(-n4cccc4)s3)CC2)CC1	none
COc1ccc(-c2ccc3ncnc(N(C)Cc4csc(C)n4)c3c2)cc1OC	none (no result: G9a inh, HP1b chromo inh, BAZ2B block, Six1-Eya2 blk, CtBP-E1A inh)
COc1ccccc1OCCC(=O)Nc1ccc2c(c1)OCO2	none (no result: G9a inh, BAZ2B block, CtBP-E1A inh)
CC(=O)C1=C(O)C(=O)N(CCc2c[nH]c3ccccc23)C1c1cccc(O)c1 (centres undefined)	G9a inh inconclusive, JMJD2A Tudor inh 79µM, BAZ2B block inconclusive
CCN1CCN(C(=S)Nc2ccc3nc4n(c(=O)c3c2)CCCCC4)CC1	G9a inh 45µM
Cc1onc(C(=O)Nc2sc3c(c2C#N)CCCC3)c1[N+](=O)[O-]	G9a inh 45µM (no result: CtBP-E1A inh)
Cc1cc(Cl)ccc1OCC(=O)N(Cc1ccc(N(C)C)cc1)CC1CCCO1 (centres undefined)	G9a inh 18µM, JMJD2A Tudor inh 28µM, HP1b chromo inh inconclusive, BAZ2B block 11µM (no result: Six1-Eya2 blk, CtBP-E1A inh)
Cc1nnc(SCC(=O)Nc2ccccc2C(=O)NC2CC2)s1	G9a inh 45µM
Cc1cc(=O)[nH]c(N/N=C/C2=C(N3CCOCC3)C(=C\c3ccc(Cl)cc3)/CC2)n1	G9a inh 7.9µM
COc1ccc(NC(=O)c2ncoc2-c2ccco2)cc1Cl	none (no result: Six1-Eya2 blk, CtBP-E1A inh)
O=C(CC1C(=O)NCCN1Cc1ccccc1C(F)(F)F)NC1CCC1 (centres undefined)	none (no result: G9a inh)
CCC1C/C(=C\c2cc(OC)c(OC)cc2OC)C(=O)/C(=C/c2cc(OC)c(OC)cc2OC)C1 (centres undefined)	G9a inh 25.1µM, JMJD2A Tudor inh 17.8µM, HP1b chromo inh inconclusive, BAZ2B block 10µM, Six1-Eya2 blk inconclusive
CCC(=O)NC(=S)Nc1ccccc1C(=O)NC1CCCCC1	none
O=C(COc1ccccc1)N/N=C/c1sc(=O)n(Cc2cccc(C(=O)O)c2)c1Cl	G9a inh inconclusive
Cc1ccc(CNC(=O)CCCCCn2c(=O)c3sccc3n(CC(=O)N3CCCCC3C)c2=O)cc1 (centres undefined)	none (no result: Six1-Eya2 blk, CtBP-E1A inh)
COc1ccc(CC(=O)Nc2sccc2C#N)cc1S(=O)(=O)N1CCOCC1	G9a inh 40µM
O=C1/C(=C/c2ccccc2Cl)SC(=S)N1CCC(=O)N1CCCCC1CCO (centres undefined)	G9a inh inconclusive, JMJD2A Tudor inh inconclusive, BAZ2B block inconclusive (no result: CtBP-E1A inh)
Cc1ccc(NC(=O)Cn2cc(C(=O)c3ccco3)c3ccccc32)c(C)c1	none (no result: Six1-Eya2 blk, CtBP-E1A inh)
Cc1ccc(NC(=O)CN2C(=O)C3CC=C(Cl)CC3C2=O)cc1 (centres undefined)	none
Cc1cc2c(s1)c1cnn(Cc3c(F)ccc(C)c3F)c(=O)c1n2C	none (no result: G9a inh, HP1b chromo inh, BAZ2B block, Six1-Eya2 blk, CtBP-E1A inh)
O=c1c(O)c(-c2ccc(O)c(O)c2)oc2c(OC3OC(CO)C(O)C(O)C3O)c(O)cc(O)c12 (centres undefined)	none (no result: JMJD2A Tudor inh, HP1b chromo inh, BAZ2B block, Six1-Eya2 blk, CtBP-E1A inh)
Oc1cccnc1CCc1ccccc1	none (no result: G9a inh)
COc1cc(-c2nnc(SCCOc3ccc(Cl)cc3C)o2)cc(OC)c1OC	none (no result: Six1-Eya2 blk, CtBP-E1A inh)
O=C1NCCCCC1NC1CC(=O)N(c2ccccc2)C1=O (centres undefined)	none
Cc1nnc(N=c2ssnc2Cl)o1	JMJD2A Tudor inh 45µM, HP1b chromo inh inconclusive, BAZ2B block inconclusive
CC(=O)c1ccc(Sc2ccc(C(C)=O)cc2)cc1	none
